{"source": "PubChem BioAssay (NCATS)", "note": "Inconclusive results are not listed. Activity calls are given as the source filed them. Calls follow the shape of the dose curve; as a rule, active = well fitted cell-killing curve with a large enough effect; inconclusive = small, poorly fitted or top-dose-only effect; inactive = flat fitted curve, though single readings scatter. Non-standard residues stand in square brackets, D forms with d. Residues, ends and D or L forms follow the SMILES beside them. *: point of attachment. Nva = CCC[C@H](N)C(=O)O; Cbz = O=C(OCc1ccccc1)*", "data": [{"assay": "qHTS of pediatric cancer cell lines to identify multiple opportunities for drug repurposing: Primary screen for BT-12 cells (AID 1347101); also: nearly all actives have a fitted effect of over 25% in size; also: potency is read from the fitted curve at half-maximal effect", "conditions": "BT-12 viability, CellTiter-Glo luminescence, 48 h; series mostly up to 57.3 µM", "source_text": "Drug repurposing or repositioning has been offered as a strategy for drug development in oncology programs. This approach has special potential for childhood cancers and other rare or orphan diseases, where the expected return on new drug development has been a disincentive to pharmaceuticals.\nIn this project we exploit the poly-pharmacology of drugs to discover new indications via phenotypic screening of a panel of 19 well-characterized cell lines derived from solid tumors seen in children and adolescents. The goal is to identify approved drugs with previously unrecognized anticancer properties that has the potential to reveal new mechanisms and biological processes involved in carcinogenesis or drug resistance. We employed a titration-based paradigm (quantitative high-throughput screening or qHTS), where all compounds were tested at multiple concentrations for their effect on cell viability. Concentration-response curves (CRCs) were derived directly from the primary screen, and both potency and efficacy values were used to identify compounds with robust bioactivity profiles. We screened the NIH Chemical Genomics Center (NCGC) Pharmaceutical Collection (NPC) and Mechanism Interrogation Plate (MIPE) small molecule collections of approved and investigational compounds against these cell lines; and measured metabolically active cells after 48 hours of compound treatment as a proxy for cell viability.\nAssay Submitter: Nathalia J. Martinez, National Center for Advancing Translational Sciences, National Institutes of Health, Rockville, MD, USA; email: natalia.martinez@nih.gov\n[1] Shen, M et al. Quantitative high-throughput phenotypic screening of pediatric cancer cell lines identifies multiple opportunities for drug repurposing. Oncotarget 2017 Dec 19;9(4):4758-4772. PMID 29435139.\nThe cells were obtained from University of North Carolina (UNC), Pediatric Preclinical Testing Program (PPT), and Coriell Institute (CI).\nqHTS cell viability assay:\nCells were assayed in growth media at a density of 500-1,000 cells/well. Five microliters of cells were dispensed into 1,536-well, white, solid-bottom, TC-treated plates (Greiner Bio One) using a multidrop dispenser and incubated at 37 degrees C, 5% CO2, under a humidified atmosphere for 5 hours. Twenty-three nanoliters of compounds and controls (neutral control DMSO or positive control bortezomib at final concentration of 2.3 µM) were subsequently transferred by Kalypsys pintool. For primary screens, the MIPE collection was tested at 11-point dilutions (final concentrations range from 0.78 nM to 46 µM) and the NPC collection at 8-point dilutions (final concentrations range from 0.59 nM to 46 µM). Compounds tested in follow-up screens were assayed at 11-point dilutions. Cells were incubated for 48 hours, followed by addition of 3 µL of CellTiter-Glo (Promega). After a 15 min incubation at room temperature, samples were analyzed for luminescence intensity using a ViewLux High-throughput CCD imager equipped with clear filters.", "values": [{"compound": "CCC[C@@H](C=O)NC(=O)[C@H](CC(C)C)NC(=O)[C@H](CC(C)C)NC(=O)OCc1ccccc1", "note": "(Cbz-Leu-Leu-[Nva]-aldehyde)", "Potency": "2.17 µM (active)"}, {"compound": "C=C1CCC2[C@](C)(CO)C(O)CC[C@]2(C)C1CC=C1C(=O)OCC1O", "note": "(stereo not given in full)", "Potency": "inactive"}, {"compound": "CCOC(=O)[C@H](CCc1ccccc1)N[C@@H](C)C(=O)N1[C@@H](C(=O)O)C[C@H]2CCC[C@@H]21", "Potency": "24.3 µM (active)"}, {"compound": "OCCNC1CCCc2c1[nH]c1ccc(-c3ccccc3)cc21", "note": "(stereo not given)", "Potency": "30.6 µM (active)"}, {"compound": "CCCCC(=O)O[C@]1(C(=O)CO)[C@@H](C)C[C@H]2[C@@H]3CCC4=CC(=O)C=C[C@]4(C)[C@@]3(F)[C@@H](O)C[C@@]21C", "Potency": "inactive"}, {"compound": "COc1ccc(Nc2nccc(NCCO)n2)cc1", "Potency": "inactive"}, {"compound": "c1cc(N[C@@H]2CCNC2)nc(-c2cnc3ccc(-c4cn[nH]c4)cn23)c1", "Potency": "17.2 µM (active)"}, {"compound": "CCN(CC)CCNC(=O)c1c(C)[nH]c(C=C2C(=O)Nc3ccc(F)cc32)c1C", "Potency": "44.4 µM (active)"}, {"compound": "Cc1ccc([N+](=O)[O-])cc1S(=O)(=O)N(C)N=Cc1cnc2ccc(Br)cn12", "Potency": "0.0343 µM (active)"}, {"compound": "CC[C@H](CC[C@@H](C)[C@H]1CC[C@H]2[C@@H]3CC=C4C[C@@H](O)CC[C@]4(C)[C@@H]3CC[C@]12C)C(C)C", "Potency": "inactive"}, {"compound": "CCc1cnn2c(NCc3ccc[n+]([O-])c3)cc(N3CCCC[C@@H]3CCO)nc12", "Potency": "0.0432 µM (active)"}, {"compound": "CC(=O)O[C@]1(C(C)=O)CC[C@H]2[C@@H]3C=C(C)C4=CC(=O)CC[C@]4(C)[C@@H]3CC[C@@]21C", "Potency": "15.3 µM (active)"}, {"compound": "COC1=C2C[C@@H](C)C[C@H](OC)[C@@H](O)[C@@H](C)C=C(C)[C@H](OC(N)=O)[C@@H](OC)C=CC=C(C)C(=O)NC(=CC1=O)C2=O", "Potency": "6.11 µM (active)"}, {"compound": "CC(N[C@H]1CCCC[C@H]1NC(=O)c1ccc(Cl)cc1)c1cccc2ccccc12", "note": "(stereo not given in full)", "Potency": "1.37 µM (active)"}, {"compound": "O=C(Nc1cc2cc[nH]c2cn1)c1ccccc1", "Potency": "6.85 µM (active)"}, {"compound": "O=C(NC1CC1)c1cccc(-c2ccc3c(NC(=O)C4CC4)n[nH]c3c2)c1", "Potency": "3.85 µM (active)"}, {"compound": "C[C@@]12C[C@@]3(O)O[C@@H](O1)[C@]1(COC(=O)c4ccccc4)[C@@H]3C[C@@]12O[C@@H]1O[C@H](CO)[C@@H](O)[C@H](O)[C@@H]1O", "Potency": "inactive"}, {"compound": "c1cc(CN2CCCNCCNCCCNCC2)ccc1CN1CCCNCCNCCCNCC1", "Potency": "inactive"}, {"compound": "CS[C@H]1SC[C@@H]2C(=O)N(C)[C@H](C(C)C)C(=O)OC[C@H](NC(=O)c3cnc4ccccc4n3)C(=O)N[C@H](C)C(=O)N(C)[C@@H]1C(=O)N(C)[C@H](C(C)C)C(=O)OC[C@H](NC(=O)c1cnc3ccccc3n1)C(=O)N[C@H](C)C(=O)N2C", "Potency": "0.0054 µM (active)"}, {"compound": "Cc1ccccc1C(=O)Nc1ccc(C(=O)N2CCCC(O)c3cc(Cl)ccc32)c(C)c1", "note": "(stereo not given)", "Potency": "inactive"}, {"compound": "C=C(C)[C@@H]1CC[C@]2(C)CC[C@]3(C)[C@H](CC[C@@H]4[C@@]5(C)CC[C@H](O)C(C)(C)[C@H]5CC[C@]43C)[C@@H]12", "Potency": "inactive"}, {"compound": "CN(C)c1ccc(C(=O)NCCCCCCC(=O)NO)cc1", "Potency": "1.53 µM (active)"}, {"compound": "O=C(C=Cc1ccc(CN(CCO)CCc2c[nH]c3ccccc23)cc1)NO", "Potency": "0.611 µM (active)"}, {"compound": "COc1ccc(C=Cc2cc(OC)c(OC)c(OC)c2)cc1NC(=O)[C@H](N)CO", "Potency": "0.0086 µM (active)"}, {"compound": "CCC(C=C[C@@H]1OC(=O)C=C[C@H]1C)=C[C@H](C)CC=CC(C)=C[C@@H](C)C(=O)[C@@H](C)[C@H](O)[C@@H](C)CC(C)=CC(=O)O", "Potency": "0.0322 µM (active)"}, {"compound": "CN(C)CC(=O)N1CCC(c2ccc(NC(=O)c3ncc(C#N)[nH]3)c(C3=CCCCC3)c2)CC1", "Potency": "30.6 µM (active)"}, {"compound": "C[C@H](NC(=O)Cc1cc(F)cc(F)c1)C(=O)N[C@H](C(=O)OC(C)(C)C)c1ccccc1", "Potency": "inactive"}, {"compound": "c1cncc(CN2CCC(n3ncc4c(N5CCOCC5)nc(-c5ccc6[nH]ccc6c5)nc43)CC2)c1", "Potency": "13.7 µM (active)"}, {"compound": "COc1cccc2c1C(=O)c1c(O)c3c(c(O)c1C2=O)C[C@@](O)(C(C)=O)C[C@H]3O[C@H]1C[C@H](N)[C@H](O)[C@H](C)O1", "Potency": "0.0769 µM (active)"}, {"compound": "Cc1cc(O)c2c(c1)C(=O)c1cccc(O)c1C2=O", "Potency": "inactive"}, {"compound": "CC(C)(C)[C@H](NC(=O)c1ccc(N)c(Cl)c1)C(=O)N1CCC[C@@H]1C(=O)N[C@H](C#N)CC(=O)O", "activity change, negative = cytotoxic": "15.5% [at 6.03 µM] (inactive)"}, {"compound": "COC(=O)[C@@H]1CC2=CC(=O)CC[C@]2(C)[C@@]23O[C@@H]2C[C@@]2(C)[C@H](CC[C@@]24CCC(=O)O4)[C@@H]13", "Potency": "inactive"}, {"compound": "Cc1ncc(-c2ccnc(Nc3ccc(S(C)(=O)=O)cc3)n2)n1C(C)C", "Potency": "3.85 µM (active)"}, {"compound": "CC(Oc1ccc(O)cc1)(P(=O)(O)O)P(=O)(O)O", "Potency": "inactive"}, {"compound": "C[C@@H](NCc1cc2ccccc2[nH]1)c1cccc2ccccc12", "Potency": "inactive"}, {"compound": "COc1cc([C@@H]2c3cc4c(cc3[C@H](O)[C@H]3COC(=O)[C@@H]23)OCO4)cc(OC)c1OC", "Potency": "0.273 µM (active)"}, {"compound": "O=C(C[C@@H]1CC=CCCC(=O)O[C@H](c2ccccc2)CNC1=O)NCc1ccc(Cl)cc1", "Potency": "inactive"}, {"compound": "O=c1c(O)c(-c2ccc(O)c(O)c2)oc2cc(O)ccc12", "Potency": "27.3 µM (active)"}, {"compound": "CC(=O)OCC(=O)[C@@]1(O)CC[C@H]2[C@@H]3CCC4=CC(=O)CC[C@]4(C)[C@@H]3C(=O)C[C@@]21C", "Potency": "inactive"}, {"compound": "CCn1c(=O)c2c(nc(C=Cc3ccc(OC)c(OC)c3)n2C)n(CC)c1=O", "Potency": "inactive"}]}]}
